In all, about 85,000 compounds went through this assay and about 35 (0.04%) were called active.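 The calls were made as follows: active = viability drop by adding the cancer drug above about 55%, with treated viability meeting a 40% cutoff (limit read from the data); inactive = the rest, inconclusive results apart.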 For the sample, actives were picked, then their nearest neighbours and some compounds at random.

This is an account of results in PubChem BioAssay AID602 (SRMLSC, 2007).

This assay in a line: reversal of MRP1-mediated doxorubicin resistance, primary screen, H69AR cells, doxorubicin co-treatment (AID 602).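 As to differential viability (reversal): larger differential means the compound sensitizes cells more to doxorubicin.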 The settings on record: CellTiter-Glo, 72 h, at 10 µM; for differential viability (reversal): stronger effect = higher value. For orientation: Cellular ATP, detected with luciferase, serves as a proxy for viable cell number.
Setting [1] is: H69AR cells + 2 uM doxorubicin, measured here: viability with 2 uM doxorubicin, stronger effect = lower value.
The mark [2] stands for this setting: H69AR cells, measured here: cytotoxicity without doxorubicin.

Usually viability stands for a read-out of living cells in per cent, often relative to untreated cells. `CCNc1nc(NC(C)C)nc(OCCOC(=O)c2ccccc2)n1`: under “H69AR cells + 2 uM doxorubicin”, the differential viability (reversal) is -9.76% (inactive). The viability runs as follows: under setting [1], 93.2%; under setting [2], 83.5%.

For `CC(c1ccccn1)N(CCN(C)C)C(=S)Nc1ccccc1F` (centres undefined), where the note is “H69AR cells + 2 uM doxorubicin”, the differential viability (reversal) is 16.9% (inactive). In addition, the viability is 100% under setting [1] and 117% under setting [2].

For `COc1c(F)c(F)c(C(=O)O)c(Nc2ccccc2C)c1F`, the differential viability (reversal) (H69AR cells + 2 uM doxorubicin) is 3.75% (inactive). Moreover, the viability is, setting by setting: under setting [1], 94.8%; under setting [2], 98.5%.

Regarding `COc1ccc(C(=O)Nc2nc(-c3ccc(S(=O)(=O)N4CCOCC4)cc3)cs2)cc1`, the differential viability (reversal) (H69AR cells + 2 uM doxorubicin) was -4.07% (inactive). Further, the viability was 62.1% under setting [1] and 58% under setting [2].

Regarding `Nc1nc(C23CC4CC(CC(C4)C2)C3)cs1`, the differential viability (reversal) (H69AR cells + 2 uM doxorubicin) is -3.46% (inactive). Moreover, the viability reads like this: under setting [1], 96.8%; under setting [2], 93.3%.

On to `Cc1cccc(S(=O)(=O)CC(=O)Nc2nc(-c3ccccc3)cs2)c1`, for which the differential viability (reversal) (H69AR cells + 2 uM doxorubicin) was 12.9% (inactive). Moreover, the viability is 86.8% under setting [1] and 99.7% under setting [2].

On to `O=C(CSc1nc2cccnc2n1Cc1ccccc1)N1CCc2ccccc21`, for which the differential viability (reversal) (H69AR cells + 2 uM doxorubicin) is 10.8% (inactive). Moreover, the viability runs as follows: under setting [1], 59.3%; under setting [2], 70.1%.

Regarding `COc1ccc(NC(=O)C2C3C=CC(C3)C2C(=O)NCc2ccccn2)c(OC)c1` (centres undefined), for the setting “H69AR cells + 2 uM doxorubicin”, the differential viability (reversal) is 48.3% (inactive). In addition, the viability is, setting by setting: under setting [1], 44.7%; under setting [2], 93.1%.

In the case of `Cc1cccc(OCCCC(=O)Nc2ccc(S(=O)(=O)N3CCCC3)cc2)c1`, the differential viability (reversal) (H69AR cells + 2 uM doxorubicin) is 6.98% (inactive). For the same compound, the viability came to 82.2% under setting [1] and 89.2% under setting [2].

For the compound `O=C(NCc1ccco1)c1ccc(Cn2c(=O)c3sccc3n(Cc3ccc(F)cc3)c2=O)cc1`, the differential viability (reversal) (H69AR cells + 2 uM doxorubicin) was 11.8% (inactive). In addition, the viability runs as follows: under setting [1], 70.9%; under setting [2], 82.7%.

On to `CC(=O)c1ccc2c(c1)c1ccccc1n2CC(C)C`, for which the differential viability (reversal) (H69AR cells + 2 uM doxorubicin) is -0.04% (inactive). The viability runs as follows: under setting [1], 73.3%; under setting [2], 73.2%.

Consider `COc1ccc(-c2nnc(SCC(=O)c3ccc4c(c3)OCCO4)o2)cc1`, for which, where the note is “H69AR cells + 2 uM doxorubicin”, the differential viability (reversal) is 2.52% (inactive). Also, the viability by setting is: under setting [1], 99.1%; under setting [2], 102%.

Consider `Oc1ccccc1CNc1ncc(Br)cc1Br`, for which the differential viability (reversal) (H69AR cells + 2 uM doxorubicin) was -9.74% (inactive). Besides, the viability under setting [1] amounted to 83.2% and the viability under setting [2] is 73.5%.

Take `O=C(CN1CCCCC1)N1c2ccccc2Sc2ccc(C(F)(F)F)cc21`: the differential viability (reversal) (H69AR cells + 2 uM doxorubicin) is -4.36% (inactive). The viability was 91.2% under setting [1] and 86.8% under setting [2].

As to `CCn1nccc1C(=O)Nc1ccc(S(=O)(=O)NC23CC4CC(CC(C4)C2)C3)cc1`, under “H69AR cells + 2 uM doxorubicin”, the differential viability (reversal) is -7.56% (inactive). Also, the viability runs as follows: under setting [1], 84%; under setting [2], 76.5%.

As for `CCC(=O)NC(Nc1cc(C)ccn1)(C(F)(F)F)C(F)(F)F`, where the note is “H69AR cells + 2 uM doxorubicin”, the differential viability (reversal) is 7.06% (inactive). The viability is, setting by setting: under setting [1], 92%; under setting [2], 99%.

As to `O=C(c1ccccc1Oc1ccccc1)N1CCN(c2ccc(F)cc2)CC1`, the differential viability (reversal) (H69AR cells + 2 uM doxorubicin) is 4.49% (inactive). Also, the viability by setting is: under setting [1], 95.8%; under setting [2], 100%.

For `CC(c1ccco1)N(C(=O)Nc1ccccc1)C1CCCCC1` (centres undefined), where the note is “H69AR cells + 2 uM doxorubicin”, the differential viability (reversal) was 8.57% (inactive). Moreover, the viability is, setting by setting: under setting [1], 69.1%; under setting [2], 77.7%.

Consider `COc1ccc(CC(NC(C)=O)C(=O)N2CCN(C(=O)Nc3cccc(Cl)c3)CC2)cc1OC` (centres undefined), for which the differential viability (reversal) (H69AR cells + 2 uM doxorubicin) was 6.8% (inactive). Further, the viability came to 85% under setting [1] and 91.8% under setting [2].

Turning to `O=C(Nc1ccc(Cl)cc1)c1cc2nc(C3CC3)cc(C(F)(F)F)n2n1`, under “H69AR cells + 2 uM doxorubicin”, the differential viability (reversal) is 10.2% (inactive). Also, the viability under setting [1] is 69.3% and the viability under setting [2] was determined as 79.5%.

`CSc1ccccc1NC(=O)c1cc(C2CC2)on1`: under “H69AR cells + 2 uM doxorubicin”, the differential viability (reversal) was -6.53% (inactive). Moreover, the viability under setting [1] was 97.2% and the viability under setting [2] stood at 90.7%.

With `Cc1cccc2c(=O)n3c(nc12)CCCCC3`, the differential viability (reversal) (H69AR cells + 2 uM doxorubicin) was 7.51% (inactive). Also, the viability is, setting by setting: under setting [1], 83.8%; under setting [2], 91.3%.

As to `Nn1c(SCC(=O)NC2CCCC2)nnc1-c1ccccc1F`, the differential viability (reversal) (H69AR cells + 2 uM doxorubicin) was 13.3% (inactive). Also, the viability is, setting by setting: under setting [1], 88.7%; under setting [2], 102%.

Take `O=C(c1cccc(F)c1)N1CCC(O)(c2cccnc2)CC1`: where the note is “H69AR cells + 2 uM doxorubicin”, the differential viability (reversal) was 5.21% (inactive). Also, the viability was 82.9% under setting [1] and 88.1% under setting [2].

Turning to `O=S(=O)(NCCc1ccccc1)c1ccccc1`, under “H69AR cells + 2 uM doxorubicin”, the differential viability (reversal) is 7.78% (inactive). In addition, the viability turned out to be 95.5% under setting [1] and 103% under setting [2].

Consider `O=C(COC(=O)c1n[nH]c2ccccc12)NCc1ccccc1`, for which the differential viability (reversal) (H69AR cells + 2 uM doxorubicin) was 1.28% (inactive). For the same compound, the viability reads like this: under setting [1], 95.4%; under setting [2], 96.7%.

Turning to `CCOC(=O)C1=C(C)NC2=C(C(=O)CC(C)(C)C2)C1c1ccsc1` (centres undefined), where the note is “H69AR cells + 2 uM doxorubicin”, the differential viability (reversal) is -1.33% (inactive). For the same compound, the viability came out at 85.8% under setting [1] and 84.5% under setting [2].

For `CS(=O)(=O)N(Cc1ccc(Cl)cc1)c1ccc(C(=O)NCCSCc2ccco2)cc1`, the differential viability (reversal) (H69AR cells + 2 uM doxorubicin) is -17.6% (inactive). Further, the viability by setting is: under setting [1], 111%; under setting [2], 93.7%.

`Cc1ccc(S(=O)(=O)Oc2ccc(/C=N/NC(=O)c3c(Cl)cnn3C)cc2)cc1`: the differential viability (reversal) (H69AR cells + 2 uM doxorubicin) was -3.21% (inactive). In addition, the viability runs as follows: under setting [1], 82.4%; under setting [2], 79.2%.

As to `O=C(NCC1CCC(C(=O)O)CC1)OCc1ccccc1` (centres undefined), the differential viability (reversal) (H69AR cells + 2 uM doxorubicin) is 6.33% (inactive). For the same compound, the viability under setting [1] was 92.2% and the viability under setting [2] was 98.5%.

On to `N=c1c2c3c(sc2nc2n1CCCCC2)CCCC3`, for which, under “H69AR cells + 2 uM doxorubicin”, the differential viability (reversal) is 9.08% (inactive). In addition, the viability was 75.2% under setting [1] and 84.3% under setting [2].

`CCCC(=O)C1CCN(Cc2ccccc2)CC1`: the differential viability (reversal) (H69AR cells + 2 uM doxorubicin) is 1.73% (inactive). The viability was 91.3% under setting [1] and 93% under setting [2].

As for `CC(C)(CNC(=O)c1cc(=O)[nH]c2ccccc12)N1CCOCC1`, for the setting “H69AR cells + 2 uM doxorubicin”, the differential viability (reversal) was 3.32% (inactive). Moreover, the viability amounted to 97.6% under setting [1] and 101% under setting [2].

Consider `Cc1ccc(-n2ncc3c(=O)n(-c4ccc(C)c(C)c4)c(-c4ccco4)nc32)cc1`, for which the differential viability (reversal) (H69AR cells + 2 uM doxorubicin) was -39.7% (inactive). The viability by setting is: under setting [1], 71%; under setting [2], 31.3%.

`COc1ccc(-c2cc(C(F)(F)F)nc(NCc3cccnc3)n2)cc1`: the differential viability (reversal) (H69AR cells + 2 uM doxorubicin) is 1.23% (inactive). Besides, the viability by setting is: under setting [1], 91.7%; under setting [2], 92.9%.

Take `COc1ccc(-c2cc(C(=O)NCc3ccco3)no2)cc1OC`: the differential viability (reversal) (H69AR cells + 2 uM doxorubicin) is 7.53% (inactive). The viability amounted to 92.6% under setting [1] and 100% under setting [2].

Turning to `CCc1c(C)sc(NC(=O)c2cccs2)c1C(N)=O`, under “H69AR cells + 2 uM doxorubicin”, the differential viability (reversal) was 4.09% (inactive). In addition, the viability is, setting by setting: under setting [1], 95.6%; under setting [2], 99.7%.

As for `O=C1CSC(c2cccc(F)c2)N1c1ccc(O)cc1` (centres undefined), the differential viability (reversal) (H69AR cells + 2 uM doxorubicin) was 12.3% (inactive). Further, the viability under setting [1] worked out at 88.2% and the viability under setting [2] amounted to 101%.
